The record followed here is PubChem BioAssay AID1063 (University of Pittsburgh Molecular Library Screening Center, 2008).

The campaign covered roughly 200,000 compounds. About 18,000 (9%) were called active. Only a selection was taken, and actives are over-represented in it overall. A number with no mark means an inactive call. Cut-off read from the data, not from the text of the source: active = inhibition above about 50%; inactive = the rest.

The experiment in a line: Leishmania major promastigote growth inhibition, primary screen (AID 1063).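 Note: promastigotes grown with compound for 44 hours at 28 °C.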 The note with it: Leishmania major promastigotes, resazurin fluorescence viability; at 10 µM; hits give high values.
As for `CCCCCCCCC(=O)NCCOc1ccccc1`, the inhibition was -9.39%.

`Cc1nc(SCC(=O)Nc2cc(C)on2)c2c3c(sc2n1)CCCC3`: the inhibition is 1.37%.

As for `COc1ccc(N2CCN(C(=S)Nc3ccc(S(N)(=O)=O)cc3)CC2)cc1`, the inhibition was -7.62%.

Take `COc1ccc(-c2nc3ccccc3n2CCC(C)C)cc1OC`: the inhibition was 66.8% (active).

As to `O=C(NC(Cc1c[nH]c2ccccc12)C(=O)N/N=C/c1ccc(Br)cc1)c1cccs1` (stereo not given), the inhibition is 65.6% (active).

On to `O=C(c1ccc2c(c1)C(=O)N(c1ccc(Cl)cc1)C2=O)N1CCN(c2ccccn2)CC1`, for which the inhibition was -5.18%.

`CCOC(=O)N1CCN(C(=O)CSc2ccc(Cl)cc2)CC1`: the inhibition is -6.22%.

For the compound `Cc1ccc(C(=O)NCC2CCCO2)o1` (stereo not given), the inhibition is -4.63%.

As for `CCOC(=O)c1ccc(NC2Nc3cc(C)nn3S2)cc1` (stereo not given), the inhibition was 1.08%.

With `O=C(CCc1n[nH]c(=O)[nH]c1=O)N/N=C/c1ccc(Br)o1`, the inhibition is 0.7%.

As for `CCc1ccc(NC(=O)Nc2ccncc2)cc1`, the inhibition is 24.8%.

For the compound `CC(=O)NC(Cc1c[nH]c2ccccc12)C(=O)O` (stereo not given), the inhibition was -12.4%.

For the compound `Cc1cccc(C)c1NC(=O)C(c1ccccc1)N1CC(=O)Nc2ccccc21` (stereo not given), the inhibition was 57.2% (active).

In the case of `CCC(=O)Nc1nc2ccccc2n1Cc1ccccc1C`, the inhibition is 97.5% (active).

Turning to `CC1CCN(C(=S)c2cccc([N+](=O)[O-])c2)CC1`, the inhibition is -0.83%.

As to `CCOC(=O)CCNC(=O)N1CCCC(C(=O)c2ccccc2SC)C1` (stereo not given), the inhibition was -1.7%.

On to `Cc1nc(-c2ccc(Cl)cc2)sc1C(=O)CBr`, for which the inhibition was -12.4%.

`Cc1c(Cl)c([N+](=O)[O-])nn1CCCC(=O)Nc1cc(Cl)ccc1Cl`: the inhibition is 0.47%.

As to `Cc1cccc(NC(=O)Nc2nnc(-c3ccccc3)o2)c1`, the inhibition is 15.9%.

For `Cc1csc(NC(=O)CSc2ccc(-c3ccc(F)cc3)nn2)n1`, the inhibition was 7.99%.

`O=C(CS(=O)(=O)c1ccccc1)Nc1ccc(S(=O)(=O)Nc2ccccn2)cc1`: the inhibition was -6.61%.

As to `Cc1cc(C)n2nc(SCC(N)=O)nc2n1`, the inhibition is 4.1%.

Turning to `COc1cccc(NC(=S)NCc2ccccn2)c1`, the inhibition was -4.83%.

Turning to `CC(=O)n1cc([C@@H]2C=C(C(=O)N3CCN(Cc4ccc5c(c4)OCO5)CC3)O[C@H](OCc3ccc(CO)cc3)C2)c2ccccc21`, the inhibition is 78.9% (active).

As for `CC(C)(C)SCCNC(=O)c1cccc([N+](=O)[O-])c1`, the inhibition was 45.2%.

For the compound `CCCc1[nH]nc2c1C(c1ccc(OC)c(Cn3nc(C)c(Br)c3C)c1)C(C#N)=C(N)O2` (stereo not given), the inhibition was 41.6%.

For `CCn1c(=O)cc(OCC(=O)NCCCN2CCN(c3cccc(Cl)c3)CC2)c2ccccc21`, the inhibition is 23.9%.

As for `O=S(=O)(Nc1ncccn1)c1ccc(NS(=O)(=O)c2cccc(Cl)c2Cl)cc1`, the inhibition was -9.09%.

As for `Cc1ccc(-c2csc(NC(=O)Cn3[nH]c(=O)c4ccccc4c3=O)n2)cc1`, the inhibition is 5.27%.

On to `O=C(C1CCN(C2CCN(Cc3ccc4cc(F)ccc4n3)CC2)CC1)N1CCCC1`, for which the inhibition is 48.3%.

In the case of `Cn1ncc2c(NNC(=O)Cc3cccc4ccccc34)ncnc21`, the inhibition is 61.6% (active).

As for `Nc1nc(SCC(=O)N2CCN(S(=O)(=O)c3ccc(Cl)cc3)CC2)n[nH]1`, the inhibition is -1.03%.

Regarding `CC1Cc2ccccc2N1S(=O)(=O)c1c(N)n(C)c(=O)n(C)c1=O` (stereo not given), the inhibition was 99.8% (active).

Regarding `O=C(CN1CCN(c2ccc(F)cc2)CC1)Nc1cccc(C(F)(F)F)c1`, the inhibition was -7.62%.

For the compound `COc1cccc(CNCCc2c[nH]c3ccccc23)c1OCc1ccccc1F`, the inhibition is 101% (active).

As for `Cc1cccc(CCNS(=O)(=O)c2ccc(S(=O)(=O)NC3CCCC3)cc2)c1`, the inhibition is 68.6% (active).

Take `O=[N+]([O-])c1ccccc1Nc1ccc(O)cc1`: the inhibition was 5.07%.

As to `COC(=O)C1=C(Nc2ccc(C)cc2)C=C(C)C(C(=O)OC)C1c1ccc(F)cc1` (stereo not given), the inhibition was 52.4% (active).

`COc1ccc(-n2c(O)c(C=NCC(c3ccco3)N3CCCC3)c3ccccc3c2=O)cc1OC` (stereo not given): the inhibition is 2.68%.

Take `CC1CCCCC1NC(=O)CN1CCC(O)(c2ccc3c(c2)OCO3)CC1` (stereo not given): the inhibition is 30.1%.

Consider `COc1ccc(-c2nn(-c3ccccc3)cc2CN2CCCO2)c(F)c1`, for which the inhibition is 13%.

In the case of `Cc1ccc(-c2cn(S(=O)(=O)c3cccc([N+](=O)[O-])c3)nc2N)cc1`, the inhibition is 3.16%.

On to `O=c1nc(N/N=C/c2ccco2)cn[nH]1`, for which the inhibition is -3.61%.

On to `NC(N)=N/N=C/c1ccc(OCc2ccc(Cl)cc2Cl)cc1`, for which the inhibition was 101% (active).

On to `CCOC(=O)C1(S(=O)(=O)c2ccc(Cl)cc2)CCN(Cc2ccccc2)CC1`, for which the inhibition was 29.3%.

Turning to `COc1ccc(C2CC(c3cccs3)=NN2c2ccc(F)cc2)cc1OC` (stereo not given), the inhibition was 15.6%.

Turning to `C[C@H](NC(=O)c1ccccc1Cl)C(=O)OCCOc1cccc(Cl)c1`, the inhibition was -6.25%.

With `COc1ccc(-c2csc(N3CCN(Cc4ccc5c(c4)OCO5)CC3)n2)cc1`, the inhibition is 76.3% (active).

Consider `CCOc1cnc(-c2c(-c3ccccc3Cl)noc2C)o1`, for which the inhibition is -0.43%.

As to `Fc1ccccc1C(c1nnnn1Cc1ccc2c(c1)OCO2)N1CCN(Cc2ccccc2)CC1` (stereo not given), the inhibition was 26.7%.

With `Cc1ccc(OCc2n[nH]c(=S)n2-c2ccc(C)cc2)cc1`, the inhibition was 1.58%.

With `CN(C)c1ccc(/C=N/NC(=O)C(O)c2ccc(Br)cc2)cc1` (stereo not given), the inhibition was 4.17%.

Take `COc1ccccc1CNC(=O)COc1ccc(C)nc1[N+](=O)[O-]`: the inhibition is 0.88%.

Regarding `COc1cccc2sc(N(CCCN(C)C)C(=O)C(c3ccccc3)c3ccccc3)nc12`, the inhibition was 94.5% (active).

For `O=C(N/N=C/c1ccc2c(c1)OCO2)c1ccc(Cn2cc([N+](=O)[O-])cn2)o1`, the inhibition was 87% (active).

As to `O=C(N/N=C/c1ccccn1)c1ccc(S(=O)(=O)N2CCCCCC2)cc1`, the inhibition was -3.79%.

On to `COc1cc2c(cc1OC)C(c1ccncc1)CC(=O)N2` (stereo not given), for which the inhibition is -6.82%.

Take `CC(=O)C1C(c2ccc(Cl)cc2)NC(=O)NC1(O)C(F)(F)F` (stereo not given): the inhibition is -4.84%.

As for `Cc1nc(C)c(C(=O)N(c2ccc(C)c(C)c2)C(C(=O)NCc2ccco2)c2ccccc2)s1` (stereo not given), the inhibition is -1.53%.

Take `Cn1c(=O)[nH]c(=O)c2c1nc(N(CCO)Cc1ccccc1)n2Cc1ccccc1Cl`: the inhibition is 23.7%.

Turning to `O=C(CSc1ccc(-c2ccccc2)nn1)NCC1CCCO1` (stereo not given), the inhibition was -4.19%.

With `O=c1cnnc(Nc2ccccc2)[nH]1`, the inhibition is -6.97%.

Take `CCCCN(C)CCC(=O)Nc1ccc(Cl)cc1`: the inhibition was 63.4% (active).

Consider `CC(=O)C1=C(O)C(=O)N(c2cccnc2)C1c1ccc([N+](=O)[O-])cc1` (stereo not given), for which the inhibition is -4.89%.

In the case of `O=C(NNS(=O)(=O)c1ccc(F)cc1)c1cnccn1`, the inhibition was -7.62%.

The inhibition is the relative decrease from the control value, in per cent.
